Hit rate of the full screen: of about 310,000 compounds, about 1,200 (0.39%) were called active. How the calls were made is not given here. A selection follows. Results with a measured potency or affinity are listed apart.
The compounds below were run against Large T antigen (Simian virus 40) (UniProt P03070) (assay: TAg ATPase/helicase activity blockers – biochemical (AID 1903)). Conditions: SV40 large T antigen ATPase/helicase inhibition assay; at 20 µM; active compounds read high.
Large T antigen (Simian virus 40), sequence (P03070 whole entry, looked up): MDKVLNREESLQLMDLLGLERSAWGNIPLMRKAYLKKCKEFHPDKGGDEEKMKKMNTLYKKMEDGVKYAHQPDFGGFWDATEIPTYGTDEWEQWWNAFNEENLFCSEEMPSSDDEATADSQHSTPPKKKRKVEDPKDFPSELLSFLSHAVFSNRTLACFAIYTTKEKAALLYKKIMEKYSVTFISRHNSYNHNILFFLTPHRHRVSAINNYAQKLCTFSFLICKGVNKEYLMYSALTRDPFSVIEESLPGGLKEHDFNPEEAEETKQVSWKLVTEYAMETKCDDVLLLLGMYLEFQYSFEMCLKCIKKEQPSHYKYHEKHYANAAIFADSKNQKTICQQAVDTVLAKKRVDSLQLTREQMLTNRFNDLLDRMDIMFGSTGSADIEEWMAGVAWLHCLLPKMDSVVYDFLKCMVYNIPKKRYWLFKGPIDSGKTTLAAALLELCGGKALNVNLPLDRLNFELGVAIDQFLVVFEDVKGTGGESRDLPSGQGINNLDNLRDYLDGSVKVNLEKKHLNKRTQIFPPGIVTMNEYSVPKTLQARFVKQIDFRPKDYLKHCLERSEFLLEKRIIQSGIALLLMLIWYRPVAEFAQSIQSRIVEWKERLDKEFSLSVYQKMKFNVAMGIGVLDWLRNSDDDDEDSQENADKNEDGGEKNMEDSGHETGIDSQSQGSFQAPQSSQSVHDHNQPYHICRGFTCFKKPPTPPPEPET

inhibition, inactive:
Cc1ccc(NS(=O)(=O)c2cc(C(=O)N(C)C)ccc2C)cc1C 7.8%, CC(=O)Nc1ccc(NC(=O)CCOc2ccccc2C)cc1 9.91%, O=C(NCCc1nnc2ccc(N3CCCCCC3)nn12)c1ccccc1F 10%, COc1ccc(C(=O)NCC(C)(C)CNC(=O)c2ccc(OC)cc2)cc1 11.7%, CCN(CC)c1ccc(CN(C(=O)c2ccco2)C2CCS(=O)(=O)C2)cc1 (centres undefined) 21.8%, COC(=O)C1=C(C(=O)OC)[C@@H]2N(C)c3ccc(OC)cc3[C@@]23C[C@@H](C(=O)OC)N(S(=O)(=O)c2ccc([N+](=O)[O-])cc2)C3=N1 1.76%, CCOC(=O)C1=NN(c2ccc(C)cc2)CC1C(=O)OC (centres undefined) 7.97%, CCOc1cc(C(=O)N[C@@H](C)C(=O)N2CCC3(CC2)NCCc2[nH]cnc23)cc(OCC)c1OCC 4.98%, Oc1cccc(/C=N/NC(=S)NCCN2CCOCC2)c1O 50.5%, COc1ccc(CNC(=S)N/N=C/c2ccc(OC)c(OC)c2)cc1 4.58%, CCOc1ccc(CNC(=S)N/N=C/c2ccc(OC)c(OC)c2)cc1 9.25%, S=C(NCCN1CCOCC1)N/N=C/c1ccccc1 2.2%, COCCCNC(=S)N/N=C/c1ccc(O)cc1 46.2%, COc1cc(/C=N/NC(=S)NCCN2CCOCC2)cc(OC)c1O 30.1%, COc1cc(/C=N/NC(=S)NCCN2CCOCC2)cc(OC)c1OC 12.4%, COCCCNC(=S)N/N=C/c1ccccc1O 12.5%, CC(=O)c1cccc(NC(=S)NC(=O)c2ccccc2Br)c1 4.36%, COCCn1c(-c2ccc(Br)cc2)csc1=Nc1cccnc1 8.06%, O=C(CN1CCN(C(=O)c2ccco2)CC1)Nc1ccc(Cl)c(S(=O)(=O)N2CCOCC2)c1 0.58%, O=C(Nn1cnnc1)C(Sc1ccccc1)c1ccccc1 (centres undefined) 1.32%, O=C(NCCF)[C@H]1C[C@@H]1[C@H](NP(=O)(c1ccccc1)c1ccccc1)c1ccccc1 3.51%, COc1ccc2oc(C(=O)OCC(=O)Nc3ccc(N4CCOCC4)cc3)c(C)c2c1 14%, CC(C)CCn1c(CN2CC(C)OC(C)C2)nc2c1c(=O)n(C)c(=O)n2C (centres undefined) 4.84%, CC(C)Oc1ccc(Br)cc1/C=N\NC(N)=S 16%, CC(C)NC(=O)c1nn2c(C(F)(F)F)cc(-c3ccco3)nc2c1Cl 10.7%, Cc1nn(-c2cccc(Cl)c2)nc1C(=O)O 6.68%, Cn1c(=O)n(-c2cccc(Cl)c2)c(=O)n1C 10.7%, O=C1Nc2cc(Cl)ccc2Nc2cscc21 14.2%, CCOc1cc(C(C(=O)NCC2CCCO2)N(C(=O)Cn2nnc3ccccc32)c2ccccc2C)ccc1O (centres undefined) 9.12%, Cc1ccc(NC(=O)/C(=C\c2cccs2)NC(=O)c2ccccc2)cc1 3%, O=C(Nc1ccccc1)/C(=C\c1ccncc1)NC(=O)c1ccccc1 5.96%, CC(=O)Nc1ccc(NC(=O)/C(=C/c2ccco2)NC(=O)c2ccccc2)cc1 14.8%, O=C(Nc1ccccc1)/C(=C\c1cccs1)NC(=O)c1ccccc1 10.4%, O=C(Nc1ccc(C(=O)O)cc1)/C(=C\c1ccco1)NC(=O)c1ccccc1 7.81%, Cc1ccc(NC(=O)/C(=C/c2ccncc2)NC(=O)c2ccccc2)cc1 13.5%, COc1cc(CN2CCCC(C(=O)Nc3ccccc3Oc3cccnc3)C2)ccc1F (centres undefined) 7.89%, CCOC(=O)c1[nH]c2c(c1-c1ccccc1)C(=O)CC(c1ccc(OCC)cc1)C2 (centres undefined) -10.4%, C=CCOc1ccc(CNCc2cccnc2)cc1 2.27%, Cn1c(N2CCN(C(c3ccccc3)c3ccccc3)CC2)nc2ccccc21 0.51%, Cc1cc2nc3c(c(C(F)(F)F)n2n1)CCCC3 3.17%, COc1cc(/C=C2\CCCc3c2nc2ccccc2c3C(=O)O)cc(OC)c1O 30.3%, COc1ccc(/C=C2\CCc3c2nc2ccccc2c3C(=O)O)cc1OC 6.95%, COc1cccc(N2CC(NS(=O)(=O)c3ccc4ccccc4c3)CC2=O)c1 (centres undefined) 11%, Nc1ccccc1SSc1ccccc1N 22.8%, Cc1ccc(O)c(Sc2cc(C)ccc2O)c1 5.68%, O=S(=O)(c1ccc(-c2cnc(C3CC3)o2)cc1)N1CCN(c2ccccc2)CC1 7.98%, O/N=C1\CCCc2ccc(Cl)cc21 3.89%, Cc1cc(C)n(CCc2nc(-c3cccs3)cs2)n1 0.46%, Cc1cc(C)n(CCc2nc(-c3ccc(C)o3)cs2)n1 28.1%, CC(O)c1nc2cc([N+](=O)[O-])ccc2n1Cc1ccccc1 (centres undefined) 7.32%, O=C(/C=C/c1cccc(Cl)c1)NCc1cccs1 -0.755%, COc1ccc(NC(=O)COc2ccc(C)c(C)c2)cc1S(=O)(=O)N1CCCCC1 5.04%, Cc1cccc(OCCn2ccnc2)c1C 12.1%, CC(C)Cn1c(=O)c(C(=O)NCc2ccc3c(c2)OCO3)c(O)c2ccccc21 -14.6%, CCOC(=O)C1(C)C=C(Nc2ccc(C)cc2)C(=O)N1c1ccc(C)cc1 (centres undefined) 12.1%, CCOC(=O)C1(C)C=C(Nc2ccc(NC(C)=O)cc2)C(=O)N1c1ccc(NC(C)=O)cc1 (centres undefined) 6.98%, COc1ccc(C)c2sc(=NC(=O)c3cccc(N4C(=O)CCC4=O)c3)n(C)c12 14.4%, COC(=O)c1c(C(=O)OC)c2ccccn2c1C(=O)c1ccccc1 10.4%, Cc1ccc(N=C(N)N=C(N)N)cc1 6.91%, Cc1ccc(-c2nc(C=Nc3ccc(O)cc3)c(O)o2)cc1 23.6%, O=C1CC(NS(=O)(=O)c2cc(F)ccc2F)CN1c1cccc(F)c1 (centres undefined) 4.86%, CCc1ccc[n+](-c2nc3ccccc3nc2C(=C=[N-])C#N)c1 11.3%, CN1CCN(C(=O)c2cccn(Cc3ccc(C(F)(F)F)cc3)c2=O)CC1 2.45%, COc1ccc(OC)c(C2CC(=O)N3CN(c4cccc(Cl)c4)CSC3=C2C#N)c1 (centres undefined) 21.8%, N#CC1=C2SCN(c3ccccc3)CN2C(=O)CC1c1cccs1 (centres undefined) 25.3%, CCOC(=O)c1ccc(N2CSC3=C(C#N)C(c4cccs4)CC(=O)N3C2)cc1 (centres undefined) 28.9%, COc1ccc(C2CC(=O)N3CN(Cc4ccco4)CSC3=C2C#N)cc1 (centres undefined) 36.8%, COc1cccc(C2CC(=O)N3CN(c4cccc(Cl)c4C)CSC3=C2C#N)c1OC (centres undefined) 25.5%, COc1ccc(OC)c(C2CC(=O)N3CN(c4ccccc4)CSC3=C2C#N)c1 (centres undefined) 35.4%, COc1ccc(C2CC(=O)N3CN(c4ccc(C)c(Cl)c4)CSC3=C2C#N)cc1 (centres undefined) 34.4%, CCOC(=O)c1ccc(N2CSC3=C(C#N)C(c4ccc(OC)cc4OC)CC(=O)N3C2)cc1 (centres undefined) 31%, COc1ccc(-c2nn(-c3ccccc3)cc2/C=C/C(=O)O)cc1[N+](=O)[O-] 18.4%, C#CCOCCOCCOCCNc1nc(N2CCN(C(=O)[C@H]([C@@H](C)CC)n3cc([C@@H](N)CC(C)C)nn3)CC2)nc(N2CCN(C(=O)[C@H]([C@@H](C)CC)n3cc([C@@H](N)CC(C)C)nn3)CC2)n1 3.81%, CC(C)c1ccc(NC(=O)CSc2ncccc2C(=O)Oc2cccc([N+](=O)[O-])c2)cc1 16.9%, CCc1cc2c3c([nH]c2cc1S(=O)(=O)N1CCC2(CC1)OCCO2)CCCC3=O -0.36%, CCN(C(=O)Cn1cnc2c(nc3n2CCCCC3)c1=O)c1cccc(Cl)c1 18.9%, C#CCn1c(=NC(=O)c2cc(-c3cccs3)nc3ccccc23)sc2cc(S(N)(=O)=O)ccc21 8.04%, O=C(O)C1CCCCC1C(=O)Nc1ccc(OCc2ccccc2)cc1 (centres undefined) 9.44%, COc1cc(/C=C/c2nc3ccccc3c(=O)[nH]2)cc(Br)c1O -2.29%, CCOC(=O)c1[nH]c2ccccc2c1NC(=O)CC(C)(C)C -0.46%, O=C(O)CCC(=O)Nc1ccc(Cc2ccc(NC(=O)CCC(=O)O)cc2)cc1 5.94%, O=C(O)CCC(=O)Nc1ccc(F)cc1 12.5%, CC1CCCC(NC(=O)C2CCN(S(=O)(=O)c3cnc[nH]3)CC2)C1C (centres undefined) 10.4%, COc1ccccc1N1CCN(S(=O)(=O)c2cc(C(F)(F)F)cc(C(F)(F)F)c2)CC1 4.92%, CCOC(=O)C1(C)NC(c2ccc(O)cc2)C2C(=O)N(c3ccccc3)C(=O)C21 (centres undefined) 2.88%, O=C(NCCO)Nc1ccc2nc(-c3ccco3)c(-c3ccco3)nc2c1 52.6%, O=C(Nc1ccc2nc(-c3cccs3)c(-c3cccs3)nc2c1)NC1CC1 -4.56%, O=[N+]([O-])c1ccc(/C=N/N2CCN(Cc3ccccc3)CC2)cc1 8.88%, CCN(CC)c1ccc(C(=O)N/N=C/c2ccc(OC)cc2OC)cc1 0.86%, CCN(CC)c1ccc(C=O)c(OC)c1 11.8%, Cc1ccccc1N1C(=O)c2cccc3cccc(c23)C1=O 4.81%, CN(C)c1ccc(/C=N/N2C(=O)c3ccccc3C2=O)cc1 21.5%, O=C1NN(c2ccc(F)cc2)C(=O)/C1=C\c1cnn(-c2ccccc2)c1 2.23%, CCOC(=O)/C=C/c1cnn(-c2ccccc2)c1 -1.48%

— PubChem BioAssay AID1903 (Southern Research Specialized Biocontainment Screening …, 2009)
